CYP2C9 inhib = blockers of cytochrome P450 2C9 activity – biochemical, luminescence, ADME assay, primary screen; CYP2C9 Supersomes, luciferin-H conversion; inhibition, % at 5 µM; actives 20% (n = 96,000); AID 777, 2007;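 active = blocking of liver enzyme CYP2C9 beyond about 50% at 5 µM, limit read from the data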
CYP2C9 activ = human CYP2C9 activators, primary screen, biochemical, luminescence | actives 1.4% (n = 96,000) | recombinant CYP2C9, luciferin-H conversion; hits give high values; factor 1 = untreated enzyme, 0 = blocked | activation factor at 5 µM | Cytochrome P450 2C9 (Homo sapiens), P11712 | AID 1024, 2008;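 active = activation factor of 2 or more for CYP2C9 at a 5 µM dose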;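 also: 0 = sulfaphenazole-blocked wells and 1 = vehicle-only wells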
CYP2C19 inhib = blockers of cytochrome P450 2C19 activity – biochemical, luminescence, ADME assay, primary screen; P33261; CYP2C19 Supersomes, luciferin-H EGE luminescence, 30 min; inhibition, % at 5 µM; actives 21% (n = 96,000);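 active = CYP2C19 inhibition above a set limit at 5 µM in the primary screen, cut at about 50% in these data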;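 also: plate controls were negative control wells for no effect and 2.5 mM tranylcypromine positive control for full effect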
Target sequence (P33261 whole entry, looked up): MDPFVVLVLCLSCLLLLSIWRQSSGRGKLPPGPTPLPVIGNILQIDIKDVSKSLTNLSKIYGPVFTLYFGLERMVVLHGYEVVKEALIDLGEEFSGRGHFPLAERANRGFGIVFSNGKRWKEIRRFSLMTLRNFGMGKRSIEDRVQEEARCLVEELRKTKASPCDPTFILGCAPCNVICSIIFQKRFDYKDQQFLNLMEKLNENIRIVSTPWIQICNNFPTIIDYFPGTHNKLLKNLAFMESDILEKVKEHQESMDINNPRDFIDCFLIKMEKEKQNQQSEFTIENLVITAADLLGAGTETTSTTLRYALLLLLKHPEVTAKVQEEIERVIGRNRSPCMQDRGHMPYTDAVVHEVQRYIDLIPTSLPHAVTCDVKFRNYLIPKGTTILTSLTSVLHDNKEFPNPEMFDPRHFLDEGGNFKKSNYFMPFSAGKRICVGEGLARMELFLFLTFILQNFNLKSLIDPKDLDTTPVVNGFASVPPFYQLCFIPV
CYP2C19 act = human CYP2C19 activators, primary screen, biochemical, luminescence. Cytochrome P450 2C19 (Homo sapiens), P33261. recombinant CYP2C19, luciferin-H EGE luminescence; hits give high values; 0 = fully inhibited enzyme, 1 = untreated enzyme. 96,000 tested, under 10 active. activation factor at 5 µM;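 active = activation factor of at least 2 at 5 µM in the primary screen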;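 also: 0 = wells with 2.5 mM tranylcypromine and 1 = vehicle-only wells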
PostGolgi ctrl = growth inhibition of yeast control strain, primary screen, counter-screen for post-Golgi transport modulator project | efflux-deficient yeast background strain, growth absorbance A615, 16 h | inhibition, % at 10 µM | actives 5% (n = 98,000)
PostGolgi yeast = phenotypic screen on post-Golgi transport, primary screen. post-Golgi transport phenotypic cell assay. inhibition, % at 10 µM. actives 0.9% (n = 98,000);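 also: yeast cells grown in 1536-well plates; yeast grown about 18 h at 30C before absorbance read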
Numbers without * were called inactive; . = not tested or not shown. This is a sample that favours compounds with a hit; in the whole collection about 32% have one here. Rule as the data show it, unless noted: active = inhibition above about 30%; inactive = the rest.

SMILES | CYP2C9 inhib | CYP2C9 activ | CYP2C19 inhib | CYP2C19 act | PostGolgi ctrl | PostGolgi yeast
COc1ccc(/C=N/NC(=O)c2ccc(C)cc2)cc1CN1CCN(c2ccc(F)cc2)CC1 | 45 | 0.6 | 10 | 0.9 | 0 | -2
CCOC(=O)c1c(C)nc2c(C#N)cnn2c1C | -7 | 1.1 | 63* | 0.4 | 4 | 6
CCO/C(C)=C1\C(=O)Nc2ccccc21 | -9 | 1.1 | -19 | 1.2 | 16 | 0
CCN(CC)CCN1C(=O)C(O)=C(C(C)=O)C1c1ccccc1 (configuration not stated) | -2 | 1 | 2 | 1 | . | .
Cc1cccc(NC(=O)CS(=O)(=O)c2c[nH]c3ccccc23)c1C | -39 | 1.4 | 46 | 0.5 | 7 | 19
Cc1c(NC(=O)CC(=O)Nc2c(C)n(C)n(-c3ccccc3)c2=O)c(=O)n(-c2ccccc2)n1C | 5 | 1 | 28 | 0.7 | 9 | 14
Cc1nc2cc(-c3cccc(F)c3)nn2c(N2CCN(C(=O)c3ccco3)CC2)c1C | 4 | 1 | 7 | 0.9 | 10 | 10
O=[N+]([O-])c1ccccc1/C=C/C=N/n1c(-c2ccc(Cl)cc2)n[nH]c1=S | 58* | 0.4 | 8 | 0.9 | 3 | 2
COc1cc(CN2CCN(c3ccccc3F)CC2)cc(OC)c1O | 14 | 0.9 | 80* | 0.2 | 3 | 0
CCOC(=O)c1c(C)[nH]c(C)c1C(=O)COc1ccc(NC(=O)c2ccco2)cc1 | 93* | 0.1 | 88* | 0.1 | 16 | 1
CCOC(=O)C1=C(C)NC(=O)C(C(N)=O)C1c1ccccc1 (configuration not stated) | 11 | 0.9 | 8 | 0.9 | 33* | 2
Cc1ccnc(N2CCC(C(=O)NNC(=O)c3ccccc3C)CC2)n1 | 18 | 0.8 | 18 | 0.8 | -4 | 2
CCOC(=O)N1CCC2(CC1)CC(=O)c1c(ccc3oc(C(=O)O)c(C)c13)O2 | 47 | 0.5 | -6 | 1.1 | 9 | 0
NC1=NC(c2ccc(Cl)cc2)n2c(nc3ccccc32)N1 (configuration not stated) | 10 | 0.9 | 88* | 0.1 | 10 | 20
COc1ccc(C2CC(c3cccc(OC)c3OC)n3nnnc3N2)cc1 (configuration not stated) | 65* | 0.3 | 96* | 0 | 12 | 4
CC(=O)Nc1ccc(S(=O)(=O)CCC#N)cc1 | . | . | . | . | -3 | 3
CCCCCOc1ccc(C(=O)NC(C(=O)O)C(C)C)cc1 (configuration not stated) | 0 | 1 | -3 | 1 | -4 | -4
CCN(CC)S(=O)(=O)c1cccc(-c2nnc(SC(C)C#N)n2Cc2ccccc2)c1 (configuration not stated) | 64* | 0.4 | 61* | 0.4 | 21 | 11
O=C(O)CCS(=O)(=O)c1nc(-c2cccs2)cc(C(F)(F)F)n1 | 1 | 1 | 7 | 0.9 | 16 | 4
O=S(=O)(Nc1ccc(C(F)(F)F)cc1)c1cnc[nH]1 | 100* | 0 | 99* | 0 | -8 | 6
CCCCCCCCCOC(=O)C[n+]1csc(CCO)c1C | 7 | 0.9 | 76* | 0.2 | 64* | 14
Cc1ccc(C(=O)COC(=O)CNC(=O)c2ccco2)cc1 | 10 | 0.9 | 45 | 0.5 | -4 | 4
O=C(Nc1nnc(Cc2ccccc2)s1)c1cccs1 | 16 | 0.8 | 3 | 1 | -1 | 1
Cn1c(=O)n(C/C=C/c2ccccc2)c(=O)c2c1nc1n2CCCN1c1ccc(F)cc1 | 38 | 0.6 | 30 | 0.7 | 31* | 2
COc1ccc(Cn2nnnc2CN(Cc2cc3ccc(C)cc3[nH]c2=O)C2CCCC2)cc1 | 18 | 0.8 | 39 | 0.6 | 15 | -4
SMILES | CYP2C9 inhib | CYP2C9 activ | CYP2C19 inhib | CYP2C19 act | PostGolgi ctrl | PostGolgi yeast
CCOC(=O)c1c(C)[nH]c(C(=O)COC(=O)CCC2CCCC2)c1C | 82* | 0.2 | 47 | 0.5 | 1 | -8
O=C(CN1CCC(n2nnc3cc(F)ccc32)CC1)NCCc1nc2ccccc2[nH]1 | -3 | 1 | -5 | 1 | -4 | 14
COc1cccc(C2CC(=O)NC3=C2C(=O)CCC3)c1 (configuration not stated) | 2 | 1 | -7 | 1.1 | 0 | -4
Cc1noc(C)c1S(=O)(=O)N1CCC(Cc2ccccc2)CC1 | 59* | 0.4 | 21 | 0.8 | 12 | -3
Cn1c(SCC(=O)N2CCCCC2)nnc1-c1ccc(S(=O)(=O)N2CCOCC2)cc1 | -5 | 1.1 | -8 | 1.1 | 5 | -12
Cc1ccc(-c2nn(-c3ccccc3)cc2C2CC(c3cccs3)=NN2C(=O)CCCC(=O)O)cc1 (configuration not stated) | 61* | 0.4 | 9 | 0.9 | 6 | 0
CNNC(=O)C(C)NC(=O)c1ccc(Br)cc1 (configuration not stated) | -13 | 1.1 | 11 | 0.9 | -3 | -2
Cc1ccc(/C(CSc2nccn2-c2ncc(C(F)(F)F)cc2Cl)=N\O)cc1 | 52* | 0.5 | 56* | 0.4 | 24 | -7
CCCN(Cc1cc2cc(C)ccc2[nH]c1=O)S(C)(=O)=O | 73* | 0.3 | 88* | 0.1 | -7 | -7
COC(=O)C1(C(=O)OC)NOC2C(=O)N(c3ccccc3)C(=O)C21 (configuration not stated) | 0 | 1 | 1 | 1 | 7 | -7
COc1cc2ccccc2cc1C(=O)Nc1ccccc1N1CCN(S(C)(=O)=O)CC1 | 47 | 0.5 | 50* | 0.5 | 38* | 19
Cc1cccc(-n2c(SCc3cc(=O)n4ccsc4n3)nc3ccccc3c2=O)c1 | 50 | 0.5 | 22 | 0.8 | 16 | -6
CC(=O)Nc1cccc(C(=O)Nc2ccccc2N2CCOCC2)c1 | 29 | 0.7 | 4 | 1 | 3 | -1
COc1cccc(NC(=O)CN2C(=O)C3(OCCCO3)c3ccccc32)c1 | 43 | 0.6 | 42 | 0.6 | -1 | -7
O=C(NC1CCCCC1)C(c1cccs1)N(Cc1cccs1)C(=O)c1ccco1 (configuration not stated) | 53* | 0.5 | 55* | 0.4 | 19 | -2
O=C(NCCc1ccccc1)c1cccnc1 | -5 | 1 | -1 | 1 | 5 | 25
Cc1[nH]c2ccc(-c3nnc(SCC(=O)c4ccccc4F)o3)cc2c1C | 78* | 0.2 | 57* | 0.4 | 25 | 2
Cc1ccc2nc(NCc3ccccc3)[nH]c2c1 | 24 | 0.8 | 88* | 0.1 | 10 | 9

Bioassay records from PubChem BioAssay.
